Assay outcomes deposited in PubChem BioAssay by National Center for Advancing Translational Sciences (NCATS).
Pf growth 48h = P. falciparum growth inhibition at 48 hours (one generation); P. falciparum luciferase growth in erythrocytes, 48 h; Potency, µM (top dose mostly 28.7 µM), without a hit: at the highest dose activity change, negative = inhibition, actives largely listed as inhibitors; hit rate 5.9% among 310,000; AID 504832; further: potency means the concentration at half of the fitted maximal effect; on the % scale 0 is the no-effect control and ±100 the full control effect
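Luciferase-expressing P. falciparum in infected erythrocytes (2% hematocrit, 0.1% parasitemia final) in RPMI 1640/0.5% Albumax were exposed to compound for 48 hours at 37 C, 5% CO2; growth read as luminescence.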
Pf growth 96h = P. falciparum growth inhibition at 96 hour, primary screen for plastid delayed-death inhibitors; Potency, µM (series often up to 28.7 µM), for the others: at the highest dose activity change, negative = inhibition, most hits filed as inhibitors; hit rate 6.9% among 320,000; P. falciparum luciferase reporter growth, 96 h; AID 504834; further: potency means the concentration at half of the fitted maximal effect; on the % scale 0 is the no-effect control and ±100 the full control effect
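96 h incubation, 37 C, 5% CO2, of luciferase-reporter P. falciparum-infected RBCs (2% hematocrit, 0.05% parasitemia final) with test compounds; endpoint luminescence.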
FBPA Giardia inh = inhibitors of Giardia lamblia fructose-1,6-bisphosphate aldolase. A8B2U2. purified Giardia FBPA. Potency, µM (doses to about 59.6 µM), inactives show at the top dose activity, negative = inhibition, usual class: inhibitors. hit rate 0.71% among 290,000. AID 2451; further: potency means the concentration at half of the fitted maximal effect; on the % scale 0 is the no-effect control and ±100 the full control effect; nearly all actives have a fitted effect of over 55% in size
Target sequence (A8B2U2 whole entry, looked up): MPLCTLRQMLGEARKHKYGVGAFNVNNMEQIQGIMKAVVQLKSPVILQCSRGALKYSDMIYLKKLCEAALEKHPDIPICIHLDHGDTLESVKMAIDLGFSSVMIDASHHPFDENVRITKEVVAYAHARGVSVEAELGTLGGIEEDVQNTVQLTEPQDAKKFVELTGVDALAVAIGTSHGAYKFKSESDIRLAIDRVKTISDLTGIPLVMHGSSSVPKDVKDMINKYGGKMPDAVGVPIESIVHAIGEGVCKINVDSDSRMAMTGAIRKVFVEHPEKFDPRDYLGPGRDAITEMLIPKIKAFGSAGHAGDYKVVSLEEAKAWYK
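40 nM FBPA preincubated 10 min at RT with compound (up to 57.5 uM final), then substrate plus GAPDH/TPI/NAD/arsenate coupling and diaphorase/resazurin added. Fluorescence read after 20 min at RT, 525/598 nm.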
NS1 function inh = influenza NS1 inhibition; Potency, µM (titrated, usually from 46.1 µM), inactives show at the top dose activity, positive = more growth; hit rate 0.4% among 270,000; calls by dose curve; further: potency means the concentration at half of the fitted maximal effect; actives are rising curves; nearly all actives have a fitted effect of over 50% in size
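Compounds were scored for reversing the slow growth caused by influenza A NS1 in S. cerevisiae, measured by optical density at 600 nm. Assay medium contained 2% galactose at pH 6.0; NS1-free yeast of the same strain were the positive control.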
Shiga inhibitor = blocks Shiga toxin action in Vero cells; hit rate 9.2% among 290,000; inhibition, % at 38.7 µM; AID 2315; Vero cells, Shiga toxin protein synthesis inhibition reporter; in the data active means inhibition mostly above about 28%, no sharp cut-off; inactive means mostly below about 43%; further: 0% is about no effect
CHX counter = affects cycloheximide protein synthesis inhibition readout, counter-screen. cell reporter, cycloheximide protein synthesis inhibition counterscreen. max response, %. hit rate 12% among 300,000. AID 2314; in the data active means max response mostly above about 13%, no sharp cut-off; inactive means mostly below about 14%; further: read at 38.3 µM for the half of the compounds with a filed dose; 0% is about no effect
Starred values were filed as active, the others as inactive; i = inactive; ? = inconclusive; . = not tested or not shown; [ ] = dose if it differs, or a comment. Only some compounds are listed: those with a hit (about 21% of all), similar ones and a draw of the others. Unless noted, the call rests on the fitted dose curve; in most records, active means well fitted curve in the direction sought with a large enough effect; inconclusive means small, poorly fitted or top-dose-only effect, or another doubt; inactive means no such curve, though single readings can be large; an effect the other way counts as inactive or inconclusive.

SMILES	Pf growth 48h	Pf growth 96h	FBPA Giardia inh	NS1 function inh	Shiga inhibitor	CHX counter
CC(=O)Nc1ccc(NC(=O)c2ccco2)cc1	90%	.	3%	6%	71*	31*
CCOC(=O)c1cn(CC)c2cc(N3CCSCC3)c(F)cc2c1=O	0.93µM*	-2%	7%	-4%	2	-5
COC(=O)C1=C(C(=O)OC)[C@@H]2N(Cc3ccccc3)c3ccccc3[C@@]23C[C@@H](C(=O)OC)N(C(=O)NCc2ccccc2)C3=C1	.	.	-11%	.	.	.
CNc1ncc(C(=O)c2ccc(Br)cc2)s1	339%	389%	4%	-1%	81*	44*
O=C(NNC(=O)c1ccccc1O)c1ccc(Cl)c(S(=O)(=O)N2CCc3ccccc32)c1	?	-4%	.	.	.	.
Cc1ccc(-n2ncc3c2CC(C)(C)CC3NC(=O)CCN2CCCCC2=O)cc1 (stereo not drawn)	-24%	-10%	.	-7%	-7	-2
O=C(CCS(=O)(=O)c1ccccc1Cl)NCCC1=CCCCC1	43%	62%	.	-4%	61*	35*
CCOc1cc(/C=N/NC(=O)CSc2cccc3cccnc23)ccc1O	?	13%	-10%	.	19	-3
CCn1nccc1C(=O)Nc1ccc(Cl)cc1Cl	38%	-8%[5.75 µM]	-1%	?	40*	23*
CC(=O)NCCn1c(SCC(=O)NCc2ccco2)nc2ccccc2c1=O	6%	4.7µM*	1%	5%	-15	-1
CC(C)Cc1csc(NC(=O)c2ccc(F)cc2)c1C(=O)O	-2%	0%	-21%	-30%	56*	40*
CC1CCN(CCCNC(=O)c2nn(C)c3c2CS(=O)(=O)c2ccccc2-3)CC1	16%	-15%	-11%	-10%	-4	-1
O=C(O)c1c2c(nc3ccccc13)-c1ccccc1CC2	29%	0%	-2%	-7%	12	8
COc1ccc(-c2nnc(Nc3nc4c(OC)cccc4s3)o2)c(OC)c1	10µM*	-37%	-4%	-17%	43*	18*
O=C(C[n+]1cccc2ccccc21)c1ccc(NC(=O)c2ccccc2)cc1	2.1µM*	?	-2%	.	13	0
CCCC(C)C(=O)Nc1nc(C)c(-c2csc(Nc3cc(Cl)ccc3C)n2)s1 (stereo not drawn)	?	?	1%	19%	-20	-2
CCCCC1(C(=O)OC)NC(c2ccc(O)cc2)C2C(=O)N(c3ccccc3)C(=O)C21 (stereo not drawn)	7%	72%	-1%	9%	.	-4
N#C/C(=C\c1coc2ccc(O)cc2c1=O)C(=O)Nc1nc2ccccc2s1	42%	56%	-20%	8%	86*	32*
C[C@@H]1C=C(C(=O)N2CCOCC2)O[C@H](OCc2ccc(CO)cc2)C1	-4%	63%	4%	0%	-21	6
COc1ccccc1OCC(=O)Nc1cc(C(F)(F)F)ccc1-n1cncn1	9.3µM*	?	.	.	.	.
COc1ccc(OC)c(S(=O)(=O)Nc2cccc(C(C)=O)c2)c1	-15%	0%	6%	4%[9.22 µM]	7	-2
Cc1ccccc1C(=O)N1CCN(c2ccc(NC(=O)c3ccc([N+](=O)[O-])o3)cc2)CC1	?	-9%	8%	-8%	3	1
Cc1ccc(Cn2cccc(NC(=O)c3ccco3)c2=O)cc1	40%	5%[5.75 µM]	-3%	-81%	92*	37*
CCOc1ccc(C(=O)O/N=C(\N)c2ccccn2)cc1OCC	-97%	66%	.	-28%	85*	52*
CCn1c(CC(=O)Nc2ccccc2C)nnc1SCC(=O)NC1CCCC1	?	28%	1%	-8%	19	21*
SMILES	Pf growth 48h	Pf growth 96h	FBPA Giardia inh	NS1 function inh	Shiga inhibitor	CHX counter
O=C1c2ccccc2C(=O)N1/N=C/c1ccc(O)c(O)c1O	?	-12%	7.9µM*	6%	55*	24*
Cc1ccc(C)c(Cn2nnc3c(=O)[nH]c(C4CCCN(S(=O)(=O)Cc5ccccc5)C4)nc32)c1 (stereo not drawn)	39%	-30%	.	3%	-8	-3
c1ccc(-c2cn(-c3ccccc3)c3[n+]2CCCS3)cc1	?	?	2%	-1%	12	-2
O=C(COC(=O)c1ccc(Cl)nc1)Nc1ncc(Cl)cc1Cl	104%	110%	-4%	.	-10	11
COCCNC(=O)c1cc(-c2ccccc2OC)on1	.	?	1%	-29%	131	17*
Cc1nnc(N/N=C/c2ccccc2F)n1N	27%	4%	?	-32%	-6	11
COc1ccc(Oc2ncc3nc(C)c(=O)n(CCC#N)c3n2)cc1	.	.	-11%	.	.	.
COc1cc(-c2nn3c(COc4ccccc4)nnc3s2)cc(OC)c1OC	-20%	.	7%	-4%	40	-3
Cc1nnc2n1N=C(c1ccc(F)cc1F)CS2	-14%	8%	.	.	.	.
CCN(c1ccc(C(=O)CSc2nnc(C3CC3)n2C2CC2)cc1)S(C)(=O)=O	?	0%	.	.	.	.
COc1ccccc1S(=O)(=O)Cc1ccc(C(=O)NCc2cccs2)o1	0.83µM*	.	-3%	-8%	-8	-3
NC(=O)C1CCN(CC(O)COCc2ccccc2Cl)CC1 (stereo not drawn)	?	15%	5%	-9%	-9	-8
CCOc1ccc(Nc2cc(C)c3ccccc3n2)cc1	-22%	?	12%	-40%	94*	49*
CN(C)/C=C/C(=O)/C=C/c1cn(-c2ncc(C(F)(F)F)cc2Cl)c2ccccc12	13µM*	?	0%	1%	18	-1
Cc1cc(C(=O)NCC(=O)OCC(=O)NCCc2ccccc2)ccc1[N+](=O)[O-]	1%	-57%[5.75 µM]	3%	-3%	20	-3
CC1(C(=O)N/N=C/c2ccccc2)CC1(Cl)Cl (stereo not drawn)	0%	3.3µM*	8%	-2%	.	26*
COc1ccc2c(c1)O/C(=C\c1ccccc1C)C2=O	40%	23%	0%	-4%	66*	31*
O=C(C1CC1)N1CCc2sccc2C1c1ccc(Cl)cc1 (stereo not drawn)	?	?	1%	-2%	21	-3
COC(=O)c1cc(NC(=O)c2ccc(F)cc2)cc(C(=O)OC)c1	26%	0%	-4%	-7%	24	12
COc1ccc(-c2nc3ccc(N4CCN(C)CC4)cc3c(=O)[nH]2)cc1	?	52%	3%	-2%	58	20
FC(F)(F)c1cccc(Cc2noc(CN3CCSCC3)n2)c1	20%	-12%	0%	3%	-7	1
CCS(=O)(=O)c1ccc2oc(Nc3ccccc3C)nc2c1	128%	i	5%	-6%	69*	54*
COC(=O)C1=C(C)N(C)C(=O)NC1c1c(O)ccc2ccccc12 (stereo not drawn)	-11%	-28%	17%	6%	-12	-2
C#CCOCCOCCOCCNc1nc(N2CCN(C(=O)[C@H](CCC(=O)O)n3cc(C(N)[C@H](C)CC)nn3)CC2)nc(N2CCN(C(=O)[C@H](Cc3ccc(O)cc3)n3cc(C(N)[C@H](C)CC)nn3)CC2)n1 (stereo partly drawn)	0%	7%	-4%	6%	-4	-2
